Experimental data taken from ChEMBL document CHEMBL3988442, “University of Dundee, Small-Polar-MMV Screening Library” (2021).
About 13,000 (27%) of roughly 48,000 compounds showed an effect of 50% or more. This is one part of the list.

What follows are compounds tested on Wolbachia pipientis (assay: Anti-Wolbachia Cell-Based Screen). Details: 5 µM.
Type: functional
Design: scale not given: in the data most compounds retested in dose-response had high values

Row | SMILES | Percent Effect
1 | Cc1cc(CCC(=O)N2CCC(O)CC2)ccc1Br | -5.317%
2 | CCOC(=O)C1CCN(C(=O)CN2CCCC2c2cc(C)no2)CC1 (centres undefined) | -7.861%
3 | Cc1ccccc1OCC(=O)N1CCOC2(CNCCOC2)C1 (centres undefined) | -22.9%
4 | COc1ncccc1CNC(=O)N1CCC(CN2CCOCC2)CC1 | -11.8%
5 | CCS(=O)(=O)N1CCC[C@]2(C(=O)N(C)C)CN(c3ncccn3)C[C@@H]2C1.O=C(O)C(F)(F)F | -12.08%
6 | O=c1oc(-c2cccs2)nn1CC1(O)CCCCC1 | -6.599%
7 | Cc1cc(CN2CCN(C(=O)C(C)C)[C@@H]3CS(=O)(=O)C[C@@H]32)ccc1F | -3.716%
8 | O=C(CCN1CCOC(Cn2cccn2)C1)NC1CCCCC1 (centres undefined) | 137.8%
9 | Cc1c[nH]c(CN(C)C(C(=O)O)c2c(F)cccc2Cl)n1 (centres undefined) | 11.8%
10 | O=C1CC(c2ccc(C(=O)O)cc2)c2ncn(-c3cccc(F)c3)c2N1 (centres undefined) | 4.592%
11 | CCCn1ncc(C(=O)N2CCN(C(=O)c3ccc[nH]3)CC2)c1C | 2.425%
12 | CN(C)C(=O)c1cccc(CN2CCOC(Cn3cccn3)C2)c1 (centres undefined) | 104.7%
13 | CCC(=O)N1CCc2onc(CNS(C)(=O)=O)c2C1 | 86.89%
14 | CCOC(=O)N1CCN(C(=O)c2sc(-c3ccccc3F)nc2C)CC1 | 4.725%
15 | CC1CCCCN1C(=O)c1n[nH]c(=O)c2ccccc12 (centres undefined) | 115.2%
16 | CCO[C@H]1CO[C@@]2(CCCN(Cc3nc(C)cs3)C2)C1.O=C(O)C(F)(F)F | -3.246%
17 | CCn1ccnc1CNCC1CCCN1c1cc(NC)ncn1 (centres undefined) | -2.475%
18 | CC(C)=CCC1(CO)CCCN(S(C)(=O)=O)C1 (centres undefined) | -9.202%
19 | CC(C)N(C)[C@@H]1CCN(C(=O)c2ccc[nH]2)[C@H]1Cc1cnn(C)c1 | -2.599%
20 | COc1ccc(OCCNCCn2cccn2)cc1 | -1.614%
21 | COc1c(C(=O)NCc2cccnc2)nnn1Cc1ccc(C)cc1 | 7.937%
22 | O=C(c1cccc(-n2cccn2)c1)N1CCCOC(CN2CCCC2)C1 (centres undefined) | 2.221%
23 | CC(C)(C)c1oc(C(N)=O)cc1CN1CCCCC(N)C1 (centres undefined) | -6.99%
24 | CSc1ncc(C(=O)N2C[C@H]3CC[C@@H]2CN(S(=O)(=O)N(C)C)C3)cn1 | -20.31%
25 | CN(C(=O)c1cccc(NCC(=O)O)c1)C(C1CC1)C1CC1 | 109.4%
26 | CO[C@H]1C[C@@H](O)C12CCN(CCCOc1ccc(C(N)=O)cc1)CC2 | 113.2%

Row | SMILES | Percent Effect
27 | COc1cccc(S(=O)(=O)NC(=O)COc2c(C)cccc2C)c1 | -5.351%
28 | Cc1cccc(CN2CCCC2c2cncc(Nc3nncs3)n2)c1 (centres undefined) | 111.5%
29 | CCOc1cc(NC(=O)N2CCC(c3nnc[nH]3)CC2)ccc1C | 11.09%
30 | Cc1nc(C2CCNCC2)cc(N2CCOc3ccccc3C2)n1 | -3.992%
31 | COC(=O)c1ccc(N2CCN(C(=O)c3ccncc3)C(C)C2)cc1 (centres undefined) | -9.258%
32 | CCC(NC(=O)NCC(=O)Nc1ccc(F)cc1)c1ccncc1 (centres undefined) | 13.9%
33 | COc1cccc2c1N(Cc1noc(C3CC3)n1)CCC2 | -4.254%
34 | COCCN(Cc1ccoc1)C(=O)c1c(F)cccc1F | 126.9%
35 | O=C(CCc1cc(Cl)no1)N1CCN(CCn2cncn2)CC1 | -9.479%
36 | Cc1cc(C(=O)N2C[C@@H](C(=O)O)[C@H](C(C)C)C2)cs1 | 38.77%
37 | CCNC(=O)[C@@H]1C[C@@H](NC(=O)Cc2ccncc2)CN1Cc1ccsc1 | -6.435%
38 | O=C(Nc1cccnc1)c1ccc(-n2cncn2)nn1 | 4.763%
39 | Cc1cnc(-n2cnnc2)c(-c2cccc3c2CCNC3)c1 | -5.841%
40 | C[C@@H](NC(=O)c1cccs1)c1onc(-c2cccnc2)c1C(=O)O.Cl | -7.123%
41 | N#CCSCCCN1CCN(C(=O)c2cccc(Cl)c2)CC1 | 87.64%
42 | CN(Cc1ccco1)C(=O)C1=NN(C)C(=O)CC1 | 140.7%
43 | CC(=O)N1CCO[C@@H]2CN(S(=O)(=O)c3ccc(F)cc3)CC[C@@H]2C1 | 115.5%
44 | Cc1cnn(CC2CN(CCc3ccncc3)CCO2)c1 (centres undefined) | -9.167%
45 | CC(C)(C)c1coc([C@@H]2COCCN2Cc2ccccn2)n1 | -4.744%
46 | CCn1c(CN2CCC(O)(c3ccc4c(c3)OCO4)CC2)cnc1SC.O=C(O)CC(O)(CC(=O)O)C(=O)O | 113.8%
47 | COc1ccc(CCC(=O)N2CCCC2Cn2cc(C)cn2)cc1F (centres undefined) | -0.1438%
48 | CN(Cc1c(F)cccc1Cl)C(=O)CN(C)C1CCc2ccccc21 (centres undefined) | -6.423%
49 | CCn1ccnc1CN1CCCC1Cn1cc(C)cn1 (centres undefined) | 134.6%
50 | Cc1c(Cl)cccc1S(=O)(=O)NCc1cnc(N(C)C)n1C | -2.35%
51 | CN1CCN(CC2CC2)C(=O)c2cnc(N3CCCC3)nc21 | -1.77%
52 | CCCc1nccn1-c1ccc(C(O)CN2CCOCC2)cc1 (centres undefined) | -2.856%

Row | SMILES | Percent Effect
53 | O=S(=O)(c1cc(F)cc(F)c1)N1CCC(Oc2ccc(Cl)cn2)CC1 | 14.51%
54 | CCNc1ncc(C(=O)N2Cc3nc(C)[nH]c(=O)c3C2)cn1 | 110.8%
55 | CCCn1cc(Cl)c(C(=O)N2C[C@@H](O)[C@H](NC(C)=O)C2)n1 | 135.9%
56 | CCc1oc(C(=O)NCCNS(C)(=O)=O)cc1CN1CCCC1 | 20.77%
57 | Cc1noc(C)c1CN1CCN(CCN(C)C)c2ncccc2C1.O=C(O)C(F)(F)F.O=C(O)C(F)(F)F.O=C(O)C(F)(F)F | 0.7067%
58 | CC(C)Cn1cc(C(=O)NC2CCS(=O)(=O)C2)c2ccccc2c1=O (centres undefined) | 107.3%
59 | COCCn1ccnc1C1CCCN(c2ncnc3c(C)csc23)C1 (centres undefined) | -8.002%
60 | CCc1ccc(CNC(=O)c2ccc(N3CCOC3=O)cc2)s1 | -4.456%
61 | CN(C)CCN1C[C@@H]2CN(C(=O)c3ccsc3)C[C@@H]2C1=O.O=C(O)C(F)(F)F | -6.945%
62 | COc1ccc(OCc2cc(C(=O)N3C[C@@H](C)O[C@@H](C)C3)n[nH]2)c(Cl)c1 | -0.1203%
63 | CCCc1cc(C(=O)N(Cc2cccnc2)C[C@@H]2CCC(=O)N2)no1 | -10.16%
64 | Cn1nnnc1SCCNC(=O)C1CCN(C(=O)C2CCCC2)CC1 | 4.852%
65 | CNC(=O)CNC1CC2(CCN(c3ncccn3)CC2)c2ccccc21.O=C(O)C(F)(F)F.O=C(O)C(F)(F)F (centres undefined) | -16.8%
66 | CC(=O)N(Cc1noc(C)n1)C1CCN(Cc2ccncc2Cl)C1 (centres undefined) | 6.525%
67 | CCc1csc(CNc2cc(C)nc(-c3cccnc3)n2)n1 | 113.3%
68 | O=C1CC(N(C(=O)c2ccc(-n3cccc3)cc2)C2CC2)C(=O)N1 (centres undefined) | -5.765%
69 | CCN(CC)S(=O)(=O)N(C)Cc1ccc2c(c1)OCCO2 | 104.5%
70 | Cc1cccn2c(NC(C)(C)C)c(C3CCN(C(=O)C4CC4)CC3)nc12 | 138%
71 | Cc1cc(F)ccc1CNCc1cccc(C(=O)N2CCCC2)c1 | 100.5%
72 | Cc1nn(C)c(Cl)c1CNCCOc1ccc2c(c1)OCO2 | -10.2%
73 | CC(=O)c1cccc(OCC(=O)N(CC(C)C)C2CCN(C)CC2)c1 | -3.463%
74 | CCc1nc(CN(C)C(=O)c2cc(CN(CC)CC)c(CC)o2)no1 | 113.6%
75 | Cn1cc(C(=O)NCC2CCN(C(=O)NCC(F)(F)F)CC2)cn1 | -3.622%
76 | O=C(NCc1cccnc1)N1CCc2ncnc(NC3CC3)c2CC1.O=C(O)C(F)(F)F | 96.91%
77 | CN(c1ncnc2sccc12)C1CCCN(c2cccnn2)C1 (centres undefined) | 17%
78 | CCOc1ncccc1C(=O)N1CCCC(n2nc(C)nc2C)C1 (centres undefined) | -3.094%

Row | SMILES | Percent Effect
79 | CCCc1noc(CN(C)C(=O)C2COc3ccccc3C2)n1 (centres undefined) | -0.2082%
80 | CC(C)=CCN1CCc2onc(-c3ccc(F)c(F)c3)c2C1 | -6.636%
81 | O=C(c1ncccc1O)N1CCc2c(ncnc2N2CCOCC2)C1 | -10.43%
82 | Cn1ccnc1CN1CCC2(CC1)CN(Cc1cccnc1)C(=O)CO2.O=C(O)C(F)(F)F.O=C(O)C(F)(F)F | -2.822%
83 | COCC(=O)N1CCC2(CC1)CC(c1cnn(C)c1)C(=O)N2 (centres undefined) | 4.267%
84 | COC(=O)c1cccn1C1CCN(C(=O)c2c(C)noc2C)CC1 | 105.8%
85 | N#Cc1ccccc1CN1CCCCC1Cn1cncn1 (centres undefined) | 7.073%
86 | COCC(Nc1ncnc2sc(C)c(C)c12)c1ccnn1C (centres undefined) | -1.475%
87 | CO[C@H]1CN(C)S(=O)(=O)[C@@]12CCN(Cc1ccccc1)C2 | 109.7%
88 | Cc1cc(C(=O)NCC2COCc3c(C)nnn3C2)no1 (centres undefined) | -12.47%
89 | CN(Cc1n[nH]c(=O)n1Cc1ccco1)S(C)(=O)=O | 13.53%
90 | COc1ccc(-c2cn[nH]c2)cc1CNC1CCCC1 | -15.21%
91 | CC(c1ccco1)N(C)Cc1cccc(C(=O)Nc2nccn2C)c1 (centres undefined) | 19.16%
92 | CC(=O)Nc1nc(COc2nc(C)no2)cs1 | -3.939%
93 | Cc1nn(C)c2nc(N3CCC(C(O)c4nccn4C)CC3)sc12 (centres undefined) | -3.971%
94 | CC(C)C(=O)Nc1cc(C(=O)NC2CC(C)(C)NC(C)(C)C2)nn1C | -26.3%
95 | Cn1cccc1C(=O)NCc1cn2c(n1)CN(S(=O)(=O)C1CC1)CC2 | -2.289%
96 | N#Cc1cccc(N2CCC3(CCC(=O)N(CCCO)C3)CC2)n1 | -9.323%
97 | CC(C)(C)C(C#N)NC(=O)c1ccc(Oc2cccnc2)cc1 (centres undefined) | 2.212%
98 | O=C(CCc1cccs1)N1CCCC(N2CCNC2=O)C1 (centres undefined) | 103.5%
99 | O=C(NC1CCS(=O)(=O)C1)c1ccc(-c2ccc(F)cc2)s1 (centres undefined) | 1.727%
100 | CC(CC(=O)N1CCC(c2nnc3n2CCC3)CC1)n1cccc1 (centres undefined) | -3.041%
101 | Cc1occc1C(=O)N1CCC2(CCCN(Cc3nccs3)C2)C1.O=C(O)C(F)(F)F (centres undefined) | 1.287%
102 | Cc1sc(CN)nc1-c1ccc(Cl)cc1Cl | -19.51%
103 | Cc1csc2c(C3CCN(CCCOc4ccccc4)CC3)nc(C)n12 | 96.85%
104 | O=C(Cn1cccnc1=O)NCc1cccnc1OCC(F)(F)F | 2.082%
